# Assay outcomes from PubChem.
# Many of the other results were omitted from the sample, so hits are more common in it than they were.
# nsP2pro primary – CHIKV nsP2 protease inhibition, primary qHTS | Q8JUX6 | FRET peptide cleavage, nsP2pro, fluorescence 1 h | Potency, µM (titrated, usually from 24.9 µM), without a hit: top-dose activity change, negative = inhibition, actives largely listed as inhibitors | hit rate 1.1% among 31,000; note: nearly all actives have a fitted effect of over 60% in size
#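 FRET cleavage of 2.5 uM peptide 2 by 150 nM CHIKV protease domain at pH 8.0 (Tris, Tween 20). Compounds at 7 concentrations (up to 25 uM) preincubated 15 min. Fluorescence read after 1 h at room temperature.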
# CHIKV nsP2 cell – cell-based CHIKV nsP2 protease inhibition, secondary; Potency, µM (top dose mostly 51.1 µM), without a hit: at the highest dose activity change, negative = inhibition, most hits filed as inhibitors; AID 1964100; shares compounds with nsP2pro primary; cell-based CHIKV nsP2 protease reporter assay; hit rate 10% among 450; note: nearly all actives have a fitted effect of over 70% in size
# Target sequence (Q8JUX6 220-798 limits assumed): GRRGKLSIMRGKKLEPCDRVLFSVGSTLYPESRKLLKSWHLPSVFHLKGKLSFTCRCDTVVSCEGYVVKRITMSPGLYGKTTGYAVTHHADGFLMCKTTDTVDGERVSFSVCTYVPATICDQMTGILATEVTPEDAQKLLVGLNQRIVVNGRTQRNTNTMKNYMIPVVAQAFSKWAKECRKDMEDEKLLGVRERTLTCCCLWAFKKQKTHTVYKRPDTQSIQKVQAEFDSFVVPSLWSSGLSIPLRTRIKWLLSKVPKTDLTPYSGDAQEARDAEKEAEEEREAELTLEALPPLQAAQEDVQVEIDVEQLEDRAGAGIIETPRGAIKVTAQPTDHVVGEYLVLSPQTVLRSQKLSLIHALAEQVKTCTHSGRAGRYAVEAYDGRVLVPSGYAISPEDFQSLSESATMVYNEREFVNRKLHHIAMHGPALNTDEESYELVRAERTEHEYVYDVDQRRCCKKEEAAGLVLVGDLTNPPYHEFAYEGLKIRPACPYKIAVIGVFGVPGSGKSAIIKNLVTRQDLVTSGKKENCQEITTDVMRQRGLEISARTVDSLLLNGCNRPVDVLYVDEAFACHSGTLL
# CHIKV NSP2 FL – inhibits full-length CHIKV NSP2 enzyme. shares compounds with nsP2pro primary. Full-length CHIKV NSP2 protease enzymatic counterscreen. Potency, µM (highest dose often 50.7 µM), for the others: top-dose activity change, negative = inhibition, usual class: inhibitors. hit rate 39% among 410; note: nearly all actives have a fitted effect of over 65% in size
# Furin counter – selectivity counter-screen for CHIKV nsP2 protease inhibitors: human furin; Potency, µM (highest dose often 50.6 µM), inactives show at the top dose activity change, negative = inhibition, most hits filed as inhibitors; Recombinant human furin enzymatic counterscreen, fluorogenic substrate; hit rate 6% among 410; AID 1964102; shares compounds with nsP2pro primary
# nsP2 NS23 pep – selectivity test for CHIKV nsP2 protease inhibitors: endogenous NS2/3 peptide. shares compounds with nsP2pro primary. Purified CHIKV nsP2 protease, endogenous NS2/3 peptide cleavage. Potency, µM (doses to about 51 µM), for the others: top-dose activity change, negative = inhibition, usual class: inhibitors. hit rate 34% among 410. AID 1964103; note: nearly all actives have a fitted effect of over 55% in size
# Papain counter – inhibits papain in a CHIKV nsP2 protease selectivity counterscreen. shares compounds with nsP2pro primary. purified papain protease activity, enzymatic inhibition. Potency, µM (highest dose often 51 µM), for inactives: top-dose activity change, negative = inhibition, usual class: inhibitors. hit rate 5% among 410. AID 1964104
# nsP2pro confirm – CHIKV nsP2 protease inhibition, confirmatory qHTS. CHIKV nsP2 protease enzymatic activity, qHTS. hit rate 43% among 410. AID 1964105. shares compounds with nsP2pro primary. Potency, µM (series often up to 25.5 µM), for the others: at the highest dose activity change, negative = inhibition, hits mostly inhibitors; note: nearly all actives have a fitted effect of over 75% in size
# HCV NS3 4A cs – inhibits HCV NS3/4A protease in an nsP2pro selectivity counterscreen; HCV NS3/4A protease biochemical counterscreen; Potency, µM (series often up to 50.9 µM), hits mostly inhibitors; shares compounds with nsP2pro primary; hit rate 20% among 410; AID 1964106; note: nearly all actives have a fitted effect of over 55% in size
# The depositor's hits bear a star; i = inactive; ? = inconclusive; [ ] = remark or other dose. Calls come from the whole dose curve. % is set by controls: 0 for no effect and ±100 for the full control effect; potency is the fitted concentration of half-maximal effect.
SMILES,nsP2pro primary,others
COc1cccc(CNc2ccc(S(=O)(=O)Nc3ncccn3)cc2)c1O,i,
C=CCN1CCN(C(=O)[C@@H]2Cc3c[nH]c4cccc(c34)[C@H](CC(C)C)N2)CC1,-18.0%[39.2 µM],
CC(C)=CCC[C@](C)(O)[C@H]1CC[C@]2(C)[C@@H]1[C@H](O)C[C@@H]1[C@@]3(C)CC[C@H](O)C(C)(C)[C@@H]3CC[C@]12C,-27.1%,
CC(C)c1ccc(S(=O)(=O)c2cnc(SCC(=O)Nc3ccc4c(c3)OCCO4)[nH]c2=O)cc1,3.98µM*,CHIKV nsP2 cell=?;CHIKV NSP2 FL=-14.4%;Furin counter=-7.5%;nsP2 NS23 pep=208.0%;Papain counter=?;nsP2pro confirm=64.6%;HCV NS3 4A cs=i
Cc1cc(C)nc(NC(=S)N2CCN(c3cccc(OC(F)(F)F)c3)CC2)c1,-7.1%,
Cc1ccccc1CN1CCc2nc(N3CCN(c4ncccn4)CC3)ncc2C1,52.0%,
Cn1nnc(-c2ccc(-c3ccc(N4C[C@@H](CO)OC4=O)cc3F)cn2)n1,1.5%,
CCOC(=O)CC(SP(=S)(OC)OC)C(=O)OCC (configuration not stated),8.81µM*,CHIKV nsP2 cell=-23.3%;CHIKV NSP2 FL=23.1µM*;Furin counter=-16.0%;nsP2 NS23 pep=18.3µM*;Papain counter=?;nsP2pro confirm=5.65µM*;HCV NS3 4A cs=i
COc1ccc(/C=C/C(=O)O[C@H]2[C@@H]3C=CO[C@@H](O[C@@H]4O[C@H](CO)[C@@H](O)[C@H](O)[C@H]4O)[C@@H]3[C@@]3(CO)O[C@@H]23)cc1O,42.4%[10 µM],
CC(=O)c1ccc(NC(=O)N[C@H]2CO[C@H]3[C@@H]2OC[C@@H]3Nc2nccc(-c3ccco3)n2)cc1,-11.1%,
O=C(NCc1ccccc1)c1nc(S(=O)(=O)Cc2ccc(F)cc2)ncc1Cl,7.57µM*,CHIKV nsP2 cell=0.461µM*;CHIKV NSP2 FL=11.6µM*;Furin counter=-2.2%;nsP2 NS23 pep=5.17µM*;Papain counter=-3.8%;nsP2pro confirm=3.57µM*;HCV NS3 4A cs=?
Cc1ccc(Cl)cc1NC(=O)c1cnc(N2CCCCC2)c2ccccc12,-14.4%,
CC(NC(CCc1ccccc1)C(=O)O)C(=O)N1C(=O)N(C)CC1C(=O)O (configuration not stated),?,CHIKV nsP2 cell=2.7%;CHIKV NSP2 FL=14.6µM*;Furin counter=50.7%;nsP2 NS23 pep=-24.6%;Papain counter=-16.3%;nsP2pro confirm=?;HCV NS3 4A cs=i
CCC(C)C(NC(=O)C(Cc1ccc(O)cc1)NC(=O)C(NC(=O)C(CCCN=C(N)N)NC(=O)C(N)CC(=O)O)C(C)C)C(=O)NC(Cc1cnc[nH]1)C(=O)N1CCCC1C(=O)NC(Cc1ccccc1)C(=O)O (configuration not stated),10.4%,
COc1ccc(CNC(=O)C2CCN(Cc3ccccc3-c3ccccc3F)CC2)cc1,3.2%,
CN(C)C(=S)SSC(=S)N(C)C,2.79µM*,CHIKV nsP2 cell=25.1µM*;CHIKV NSP2 FL=9.19µM*;Furin counter=-11.0%;nsP2 NS23 pep=9.19µM*;Papain counter=-10.6%;nsP2pro confirm=1.59µM*;HCV NS3 4A cs=i
O=C(COc1ccccc1)N[C@H]1CO[C@H]2[C@@H]1OC[C@@H]2Nc1nccc(-c2cccs2)n1,-12.4%,
Cc1ccnc(NC(=S)N2CCN(c3ccc(C(F)(F)F)cc3[N+](=O)[O-])CC2)c1,-8.5%,
O=C(Cc1ccccc1)Nc1nnc(NC2CCN(c3nnc(NC(=O)Cc4ccccc4)s3)CC2)s1,34.1%,
Cc1ccc(CN(C)c2ncnc3ccc(-c4ccc(C(=O)O)o4)cc23)o1,1.0%,
O=C[C@H](O)[C@@H](O)[C@H](O)[C@H](O)CO[C@@H]1O[C@H](CO)[C@@H](O)[C@H](O)[C@H]1O,-17.5%,
Cc1cccc(CS(=O)(=O)c2ncc(Cl)c(C(=O)NCc3ccccc3)n2)c1,3.55µM*,CHIKV nsP2 cell=2.59µM*;CHIKV NSP2 FL=9.19µM*;Furin counter=-6.2%;nsP2 NS23 pep=6.51µM*;Papain counter=-6.6%;nsP2pro confirm=4.49µM*;HCV NS3 4A cs=?
CCc1ccc(-c2cc3n(n2)CCCN(C(=O)CCc2cc(Cl)no2)C3)cc1,10.2%,
CC1(C)O[C@@]2(C)CC[C@@H]1C[C@@H]2OC1OC(CO)C(O)C(O)C1O (some centres not stated),165.7%,
Cc1ccc(-c2cc(C(=O)NCc3ccc(S(C)(=O)=O)cc3)c3ccccc3n2)cc1C,-5.6%,
SMILES,nsP2pro primary,others
CCCCNC(=O)CN1CCN(c2ncc(NC(=O)c3ccc(Cl)cc3)cc2C(=O)O)CC1,?,CHIKV nsP2 cell=-16.5%;CHIKV NSP2 FL=14.6µM*;Furin counter=-3.5%;nsP2 NS23 pep=-4.7%;Papain counter=-8.5%;nsP2pro confirm=-16.4%;HCV NS3 4A cs=i
O=C(Nc1ccc(N2CCOCC2)c(Cl)c1)c1ccc(Br)o1,?,CHIKV nsP2 cell=18.3µM*;CHIKV NSP2 FL=13.0%;Furin counter=-13.1%;nsP2 NS23 pep=14.4%;Papain counter=-18.2%;nsP2pro confirm=9.5%;HCV NS3 4A cs=i
COc1ccc(S(=O)(=O)Nc2cccnc2Nc2ccc(O)cc2)cc1,?,CHIKV nsP2 cell=-8.3%;CHIKV NSP2 FL=7.8%;Furin counter=-13.0%;nsP2 NS23 pep=i;Papain counter=-8.9%;nsP2pro confirm=1.0%;HCV NS3 4A cs=i
COC1=C(OC)C(=O)C(CC=C(C)CCC=C(C)CCC=C(C)CCC=C(C)CCC=C(C)CCC=C(C)CCC=C(C)CCC=C(C)CCC=C(C)CCC=C(C)C)=C(C)C1=O,-3.4%[2.68 µM],
COC(=S)NCCn1c([N+](=O)[O-])cnc1C,2.6%,
Cc1ccc(OCCn2c(CCNC(=O)C(C)(C)C)nc3ccccc32)cc1,-12.0%,
COCC(=O)N1CCC(c2nn(-c3ccccn3)c(=O)[nH]2)CC1,-40.0%[39.2 µM],
CC(=O)Nc1ccc2c(c1)S(=O)(=O)N=C(CC(C)C)N2CC(C)C,2.2%,
CCN1C[C@@]2(COC)C3[C@@H](OC)C4[C@@H]1[C@@]3(C1C[C@]3(O)[C@H](OC(=O)c5ccccc5)C1[C@]4(OC(C)=O)[C@@H](O)[C@@H]3OC)[C@@H](OC)C[C@H]2O (some centres not stated),1.0%,
C#CCNC(=O)C[C@@H]1c2nc(NC(=O)OCC=C)sc2C[C@@H]2[C@](C)(CO)[C@H](O)CC[C@]21C,-18.4%,
Cc1cc(NC(=O)Nc2nnc(-c3cccnc3)s2)ccc1F,-15.6%,
c1ccc(COc2cccc(-c3nc4ccccc4s3)c2)cc1,-2.7%,
Cc1cc(NC(=S)N2CCN(c3cccc(C(F)(F)F)c3)CC2)nc2ccccc12,-5.4%,
Cc1ccc(S(=O)(=O)Nc2ccccc2C(=O)Nc2nc(-c3ccccc3)c(Br)s2)cc1,1.3%,
Cc1ccnc(NC(=S)N2CCCC(Nc3cccc(C(F)(F)F)c3)C2)c1 (configuration not stated),-8.9%,
CCS(=O)(=O)N1CCC(Oc2cccc(C(=O)NCc3ccccn3)c2)CC1,1.9%,
N#Cc1nc(-c2cccc3ccccc23)oc1Nc1ccccc1,-2.7%,
